Consider 27 molecules from PubChem BioAssay (Tox21).

“And” between values parts separate entries of the source, which are not always exact repeats. Equal values may be shown once. Inconclusive results are not listed. The source holds several records for some structures; these can differ, active in one and inactive in another. The source made the active and inactive calls. Calls come from the whole dose curve; as a rule, active = well fitted curve in the direction sought with a large enough effect in the repeat runs; inconclusive = weak or mixed curves; inactive = no such curve, though single readings can be large; an effect the other way counts as inactive or inconclusive.

In test [1] the target is Cytochrome P450 2C19 (Homo sapiens) (UniProt P33261). As to the kind of experiment: Cytochrome P450 Family 2 Subfamily C Member 19 (CYP2C19) small molecule antagonists: luciferase reporter qHTS assay (AID 1671197). Note: nearly all actives have a fitted effect of over 65% in size. The essentials:
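Light output is proportional to CYP2C19 activity: proluciferin substrate is converted to luciferin, then detected by a luciferin detection reagent that also stops the 1 h, 37C NADPH-driven reaction. Ketoconazole serves as positive control.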
In general terms: In a reporter assay the amount or activity of a reporter protein is the signal.

Test [2] addresses Cytochrome P450 2C9 (Homo sapiens) (UniProt P11712). Description: Cytochrome P450 Family 2 Subfamily C Member 9 (CYP2C9) small molecule antagonists: luciferase reporter qHTS assay (AID 1671198). Note: nearly all actives have a fitted effect of over 50% in size. The essentials: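 CYP2C9 activity was measured with a P450-Glo proluciferin substrate. Enzyme–substrate mix was held with compound for 10 min at room temperature, then NADPH regeneration solution was added for 1 h at 37C. Luciferin product was read as luminescence.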

The target of test [3] is Cytochrome P450 1A2 (Homo sapiens) (UniProt P05177). Description: Cytochrome P450 Family 1 Subfamily A Member 2 (CYP1A2) small molecule antagonists: luciferase reporter qHTS assay (AID 1671199). Note: nearly all actives have a fitted effect of over 50% in size. In outline: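 Luminescence readout (relative luminescence units) after luciferin detection reagent, 20 min RT. Preceded by 1 h room-temperature CYP1A2 reaction with NADPH regeneration solution following 10 min compound preincubation with enzyme and proluciferin substrate. Furafylline positive control.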
Sequence of Cytochrome P450 1A2 (Homo sapiens) (P05177 whole entry, looked up): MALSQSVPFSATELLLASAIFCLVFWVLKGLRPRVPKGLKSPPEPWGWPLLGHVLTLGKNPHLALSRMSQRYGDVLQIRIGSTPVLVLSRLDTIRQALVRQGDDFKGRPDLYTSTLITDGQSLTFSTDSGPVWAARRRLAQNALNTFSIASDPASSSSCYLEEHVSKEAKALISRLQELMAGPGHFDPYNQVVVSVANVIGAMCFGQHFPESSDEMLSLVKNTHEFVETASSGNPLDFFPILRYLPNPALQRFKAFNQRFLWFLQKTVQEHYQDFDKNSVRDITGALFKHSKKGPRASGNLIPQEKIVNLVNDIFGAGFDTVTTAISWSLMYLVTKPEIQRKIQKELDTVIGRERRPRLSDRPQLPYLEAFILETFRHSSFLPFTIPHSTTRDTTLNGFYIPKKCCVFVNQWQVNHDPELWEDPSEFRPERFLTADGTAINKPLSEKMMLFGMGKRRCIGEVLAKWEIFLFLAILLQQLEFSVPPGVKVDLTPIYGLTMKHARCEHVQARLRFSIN

Test [4] addresses Voltage-gated inwardly rectifying potassium channel KCNH2 (Homo sapiens) (UniProt Q12809). As to the kind of experiment: Human Ether-a-go-go-Related Gene (hERG) channel small molecule antagonists: fluorescence cell-based qHTS assay (AID 1671200). Note: nearly all actives have a fitted effect of over 50% in size. In outline: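 Kinetic two-minute fluorescence traces, sampled at 1 s, were collected following thallium stimulus of U2OS cells (1000 per well) that had been cultured overnight at 37 C and loaded with FluxOR II.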

Test [5] addresses Cytochrome P450 3A4 (Homo sapiens) (UniProt P08684). Description: Cytochrome P450 Family 3 Subfamily A Member 4 (CYP3A4) small molecule antagonists: luciferase reporter qHTS assay (AID 1671201). Note: nearly all actives have a fitted effect of over 50% in size. In outline:
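Proluciferin-to-luciferin conversion by CYP3A4, NADPH-regenerated, 1 h RT; luminescence read as RLU. Ketoconazole as control.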
Potency is the fitted concentration of half-maximal effect.

Sequence of Cytochrome P450 3A4 (Homo sapiens) (P08684 whole entry, looked up): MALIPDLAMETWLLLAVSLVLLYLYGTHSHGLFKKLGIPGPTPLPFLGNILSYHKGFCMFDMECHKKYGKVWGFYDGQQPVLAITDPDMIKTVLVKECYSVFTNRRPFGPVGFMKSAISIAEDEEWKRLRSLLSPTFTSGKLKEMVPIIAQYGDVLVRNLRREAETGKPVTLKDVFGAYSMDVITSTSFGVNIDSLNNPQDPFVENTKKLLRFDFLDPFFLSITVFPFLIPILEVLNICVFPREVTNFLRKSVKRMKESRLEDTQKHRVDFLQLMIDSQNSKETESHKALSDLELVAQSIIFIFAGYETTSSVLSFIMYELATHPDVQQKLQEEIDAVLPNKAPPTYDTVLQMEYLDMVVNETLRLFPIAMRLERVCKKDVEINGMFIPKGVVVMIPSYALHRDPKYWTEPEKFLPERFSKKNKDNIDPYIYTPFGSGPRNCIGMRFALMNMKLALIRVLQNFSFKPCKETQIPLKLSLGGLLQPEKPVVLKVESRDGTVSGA
Sequence of Voltage-gated inwardly rectifying potassium channel KCNH2 (Homo sapiens) (Q12809 whole entry, looked up): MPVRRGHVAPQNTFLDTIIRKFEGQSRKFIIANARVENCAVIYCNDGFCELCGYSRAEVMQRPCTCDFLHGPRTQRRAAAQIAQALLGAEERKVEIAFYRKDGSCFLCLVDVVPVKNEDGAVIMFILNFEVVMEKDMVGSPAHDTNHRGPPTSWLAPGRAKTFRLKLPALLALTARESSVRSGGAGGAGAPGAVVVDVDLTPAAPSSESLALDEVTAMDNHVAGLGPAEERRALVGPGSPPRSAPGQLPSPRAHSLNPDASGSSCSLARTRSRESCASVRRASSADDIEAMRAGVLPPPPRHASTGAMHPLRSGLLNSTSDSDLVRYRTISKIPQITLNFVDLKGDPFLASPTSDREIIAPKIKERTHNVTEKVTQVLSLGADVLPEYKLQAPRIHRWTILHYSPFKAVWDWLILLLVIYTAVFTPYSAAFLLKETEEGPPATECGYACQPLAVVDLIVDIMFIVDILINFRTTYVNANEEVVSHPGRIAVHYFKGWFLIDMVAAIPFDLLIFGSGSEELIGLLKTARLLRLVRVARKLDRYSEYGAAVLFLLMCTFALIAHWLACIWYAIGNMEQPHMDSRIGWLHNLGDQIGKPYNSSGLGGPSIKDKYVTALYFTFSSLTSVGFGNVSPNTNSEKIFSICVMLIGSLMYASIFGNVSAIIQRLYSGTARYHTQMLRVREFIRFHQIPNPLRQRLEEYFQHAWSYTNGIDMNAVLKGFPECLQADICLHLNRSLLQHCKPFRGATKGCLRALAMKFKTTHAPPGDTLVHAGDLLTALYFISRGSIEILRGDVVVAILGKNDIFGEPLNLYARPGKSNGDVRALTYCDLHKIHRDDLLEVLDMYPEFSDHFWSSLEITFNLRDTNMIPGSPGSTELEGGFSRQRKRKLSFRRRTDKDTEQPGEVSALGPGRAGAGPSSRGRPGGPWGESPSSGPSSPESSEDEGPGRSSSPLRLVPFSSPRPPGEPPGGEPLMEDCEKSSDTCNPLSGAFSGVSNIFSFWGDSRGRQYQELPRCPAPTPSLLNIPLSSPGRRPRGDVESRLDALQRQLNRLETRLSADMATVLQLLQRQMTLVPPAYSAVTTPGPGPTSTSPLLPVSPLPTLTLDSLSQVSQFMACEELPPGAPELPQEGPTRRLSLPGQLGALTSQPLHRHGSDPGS
Sequence of Cytochrome P450 2C9 (Homo sapiens) (P11712 whole entry, looked up): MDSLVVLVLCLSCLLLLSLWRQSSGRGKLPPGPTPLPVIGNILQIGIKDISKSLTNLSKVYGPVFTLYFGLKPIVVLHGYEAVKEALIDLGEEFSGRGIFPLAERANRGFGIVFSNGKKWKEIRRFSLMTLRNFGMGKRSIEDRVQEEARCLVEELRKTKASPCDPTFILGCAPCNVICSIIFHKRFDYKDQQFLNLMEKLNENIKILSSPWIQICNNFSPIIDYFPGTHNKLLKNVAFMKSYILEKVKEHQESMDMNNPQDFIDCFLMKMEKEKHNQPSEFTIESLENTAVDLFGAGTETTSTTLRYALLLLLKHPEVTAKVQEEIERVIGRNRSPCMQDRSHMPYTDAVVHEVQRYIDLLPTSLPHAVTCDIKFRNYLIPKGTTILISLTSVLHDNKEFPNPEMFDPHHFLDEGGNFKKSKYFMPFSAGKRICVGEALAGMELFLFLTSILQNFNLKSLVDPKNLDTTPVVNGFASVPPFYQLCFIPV
Sequence of Cytochrome P450 2C19 (Homo sapiens) (P33261 whole entry, looked up): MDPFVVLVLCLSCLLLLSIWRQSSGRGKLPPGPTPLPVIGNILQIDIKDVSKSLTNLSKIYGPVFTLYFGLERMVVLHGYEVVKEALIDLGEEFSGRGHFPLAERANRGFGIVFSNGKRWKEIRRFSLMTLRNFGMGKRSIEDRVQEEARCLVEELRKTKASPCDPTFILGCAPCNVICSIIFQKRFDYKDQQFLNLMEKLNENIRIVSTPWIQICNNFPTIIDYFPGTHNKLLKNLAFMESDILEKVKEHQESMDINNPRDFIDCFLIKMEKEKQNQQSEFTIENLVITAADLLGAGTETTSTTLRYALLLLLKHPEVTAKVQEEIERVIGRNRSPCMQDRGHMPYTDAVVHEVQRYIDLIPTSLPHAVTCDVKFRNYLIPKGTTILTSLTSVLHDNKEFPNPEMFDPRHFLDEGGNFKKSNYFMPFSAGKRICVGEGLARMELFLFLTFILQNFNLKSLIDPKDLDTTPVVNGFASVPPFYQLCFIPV

On to `O=[N+]([O-])c1ccc([As](=O)(O)O)cc1`, for which the Potency entry in test [1], in test [2], in test [3], in test [4] and in test [5] was “inactive” throughout.
Turning to `CCCN(CCC)N=O`, the Potency entry in test [1], in test [2], in test [3], in test [4] and in test [5] was “inactive” each time.
Consider `COCCl`, for which the Potency in test [1] is 33 µM (active) and 22.6 µM (active); in test [3], 20.1 µM (active). Further, the Potency entry in test [2], in test [4] and in test [5] was “inactive” in each case.
For `ClCCBr`, in test [1], the Potency was 79.4 µM (active) and inactive. Further, the Potency result in test [2], in test [3], in test [4] and in test [5] was “inactive” throughout.
For the molecule `Nc1ccc(Cc2ccc(N)cc2)cc1`, the Potency in test [1] is 35 µM (active) and inactive; in test [2], 31.2 µM (active) and inactive; in test [3], 39.3 µM (active) and 35.6 µM (active); in test [5], 6.99 µM (active) and 3.99 µM (active). The Potency entry in test [4] was “inactive”.
On to `CC(Oc1ccc(Cl)cc1Cl)C(=O)O` (stereo not given), for which the Potency in test [1] is 35.7 µM (active); in test [2] it was 35.7 µM (active) and 71 µM (active). Moreover, the Potency entry in test [3], in test [4] and in test [5] was “inactive” each time.
In the case of `O=NN1CCCCCCC1`, the Potency entry in test [1], in test [2], in test [3], in test [4] and in test [5] was “inactive” each time.
Regarding `Cc1ccc([N+](=O)[O-])cc1C`, the Potency result in test [1], in test [2], in test [3], in test [4] and in test [5] was “inactive” each time.
With `BrCCBr`, the Potency is 69.1 µM (active) and inactive in test [1]; 30.9 µM (active) and inactive in test [3]. Also, the Potency entry in test [2], in test [4] and in test [5] was “inactive” throughout.
For `O=c1ccc(=O)[nH][nH]1`, the Potency result in test [1], in test [2], in test [3], in test [4] and in test [5] was “inactive” throughout.
`COc1ccc2c3c1O[C@H]1[C@@H](O)C=C[C@H]4[C@@H](C2)N(C)CC[C@@]341`: the Potency result in test [1], in test [2], in test [3], in test [4] and in test [5] was “inactive” throughout.
With `CCCCCCCCCCCC#N`, the Potency in test [1] was 18 µM (active) and inactive. Also, the Potency result in test [2], in test [3], in test [4] and in test [5] was “inactive” each time.
On to `O=C(NC(=O)c1c(F)cccc1F)Nc1cc(Cl)c(OC(F)(F)C(F)C(F)(F)F)cc1Cl` (stereo not given), for which the Potency is 10 µM (active) and 34.7 µM (active) in test [1]; 11.2 µM (active) and 17.4 µM (active) in test [2]. The Potency result in test [3], in test [4] and in test [5] was “inactive” each time.
Take `CC(C)NC(=O)N1CC(=O)N(c2cc(Cl)cc(Cl)c2)C1=O`: the Potency in test [1] was 7.96 µM (active) and 8.94 µM (active); in test [2], 1.26 µM (active); in test [3] it was 12.6 µM (active). The Potency result in test [4] and in test [5] was “inactive” each time.
Turning to `O=S(=O)(c1ccc(O)cc1)c1ccc(O)cc1`, the Potency in test [1] was 17.9 µM (active) and 22.4 µM (active). For the same molecule, the Potency result in test [2], in test [3], in test [4] and in test [5] was “inactive” throughout.
In the case of `Cc1ccccc1O`, the Potency entry in test [1], in test [2], in test [4] and in test [5] was “inactive” each time. In test [3], the Potency is 39.9 µM (active).
As for `Clc1ccc(Cl)cc1`, the Potency result in test [1], in test [2], in test [3], in test [4] and in test [5] was “inactive” throughout.
With `CCN(CC)CCO`, the Potency result in test [1], in test [2], in test [4] and in test [5] was “inactive” in each case. For the same molecule, the Potency result in test [3] was “inactive and 31.7 µM (active)”.
For the molecule `CC(C)(C)OOC(C)(C)C`, the Potency result in test [1], in test [2], in test [3], in test [4] and in test [5] was “inactive” each time.
Regarding `Cn1cc(-c2ccccc2)c(=O)c(-c2cccc(C(F)(F)F)c2)c1`, the Potency was 1.95 µM (active) and 2.83 µM (active) in test [1]; 34.7 µM (active) and 31.7 µM (active) in test [2]; 19.5 µM (active) and 17.8 µM (active) in test [3]; 12.3 µM (active) and 12.6 µM (active) in test [5]. Besides, the Potency entry in test [4] was “inactive”.
For `CN(C)N=O`, the Potency result in test [1], in test [2], in test [3], in test [4] and in test [5] was “inactive” throughout.
Consider `Nc1ccc(Oc2ccc(N)cc2)cc1`, for which the Potency in test [1] was 18.1 µM (active) and 20 µM (active); in test [2], 14.4 µM (active) and 8.94 µM (active); in test [5], 18.1 µM (active) and inactive. The Potency result in test [3] and in test [4] was “inactive” in each case.
As to `CCc1cccc(C)c1N(C(=O)CCl)C(C)COC` (stereo not given), the Potency in test [1] is 6.69 µM (active) and 6.33 µM (active); in test [2], 29.9 µM (active) and 28.3 µM (active); in test [3], 66.9 µM (active) and inactive. Further, the Potency result in test [4] and in test [5] was “inactive” throughout.
On to `O=NN1CCCC1`, for which the Potency is 33.2 µM (active) and inactive in test [1]; 33.2 µM (active) and inactive in test [3]. Besides, the Potency result in test [2], in test [4] and in test [5] was “inactive” throughout.
For `Cc1cc(-c2cc(C)c(N)c(C)c2)cc(C)c1N`, the Potency is 10.1 µM (active) and 8.78 µM (active) in test [1]; 40 µM (active) and 22 µM (active) in test [2]; 712 nM (active) and 311 nM (active) in test [3]; 34.9 µM (active) in test [5]. Further, the Potency entry in test [4] was “inactive”.
Turning to `Cc1ccc(N)cc1N`, the Potency in test [1] was 34.6 µM (active) and 31.7 µM (active); in test [2], 34.6 µM (active) and 39.9 µM (active); in test [3], 30.9 µM (active) and 35.6 µM (active); in test [5], 30.9 µM (active). In addition, the Potency result in test [4] is “inactive”.
For `O=[N+]([O-])c1ccc(Oc2ccc(Cl)cc2Cl)cc1`, the Potency in test [1] is 5.67 µM (active) and 5.64 µM (active); in test [2], 28.4 µM (active) and 31.7 µM (active); in test [3], 31.9 µM (active) and 22.4 µM (active); in test [4], 19.5 µM (active). Moreover, the Potency entry in test [5] was “inactive”.
